Experimental data: ChEMBL document CHEMBL1201862, “PubChem BioAssay data set” (2004)
Screen size: about 400,000 compounds; about 2,100 (0.53%) were called active. Another 14% or so got no clear call; they are omitted. No rule for the calls is given here. The sample as a whole holds a higher share of actives than the screen did.

target: Ataxin-2 (Homo sapiens) (UniProt Q99700); assay: qHTS for Inhibitors of ATXN expression.; assay type: functional
Sequence (Q99700 whole entry): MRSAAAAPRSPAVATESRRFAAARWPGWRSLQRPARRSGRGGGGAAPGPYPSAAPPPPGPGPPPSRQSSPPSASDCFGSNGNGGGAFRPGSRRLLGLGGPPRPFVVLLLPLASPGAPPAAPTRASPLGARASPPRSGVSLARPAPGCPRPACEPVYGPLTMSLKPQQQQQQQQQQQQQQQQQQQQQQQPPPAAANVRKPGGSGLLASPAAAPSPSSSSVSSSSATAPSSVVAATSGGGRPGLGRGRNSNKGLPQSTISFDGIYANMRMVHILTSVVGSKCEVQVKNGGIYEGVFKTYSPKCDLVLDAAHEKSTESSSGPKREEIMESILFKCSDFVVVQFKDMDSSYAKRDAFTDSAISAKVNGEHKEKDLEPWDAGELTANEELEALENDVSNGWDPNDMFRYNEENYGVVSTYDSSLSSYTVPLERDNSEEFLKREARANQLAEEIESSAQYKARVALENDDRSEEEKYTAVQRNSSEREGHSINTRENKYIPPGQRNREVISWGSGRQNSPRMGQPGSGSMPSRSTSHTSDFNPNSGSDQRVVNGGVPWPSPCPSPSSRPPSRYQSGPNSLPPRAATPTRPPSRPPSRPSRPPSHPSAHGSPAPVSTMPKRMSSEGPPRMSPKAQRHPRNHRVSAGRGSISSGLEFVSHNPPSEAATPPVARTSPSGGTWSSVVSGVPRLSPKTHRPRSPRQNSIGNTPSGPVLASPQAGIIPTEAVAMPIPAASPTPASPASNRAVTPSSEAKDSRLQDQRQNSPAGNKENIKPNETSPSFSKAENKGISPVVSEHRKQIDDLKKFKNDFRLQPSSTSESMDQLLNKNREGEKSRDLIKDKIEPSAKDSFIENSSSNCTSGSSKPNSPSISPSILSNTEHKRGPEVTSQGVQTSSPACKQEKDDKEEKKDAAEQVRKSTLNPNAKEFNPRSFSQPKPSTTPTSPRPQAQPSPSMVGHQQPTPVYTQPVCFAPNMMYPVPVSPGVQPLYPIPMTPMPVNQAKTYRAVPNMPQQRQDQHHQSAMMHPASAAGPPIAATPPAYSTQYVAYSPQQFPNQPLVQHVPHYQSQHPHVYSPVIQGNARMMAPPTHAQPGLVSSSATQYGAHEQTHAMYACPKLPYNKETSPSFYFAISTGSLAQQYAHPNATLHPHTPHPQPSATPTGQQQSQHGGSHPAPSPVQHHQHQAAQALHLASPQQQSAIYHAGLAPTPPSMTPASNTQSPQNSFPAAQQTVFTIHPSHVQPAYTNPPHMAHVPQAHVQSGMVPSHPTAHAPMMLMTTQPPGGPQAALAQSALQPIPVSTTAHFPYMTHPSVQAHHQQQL

SMILES | Potency
CC(=O)N1CCC(c2c[nH]c3ccccc23)CC1 | inactive
CCOc1ccc2nc(NCCCNS(=O)(=O)c3ccccc3)c(C#N)cc2c1 | inactive
COc1ccc(/C=N/n2c(C)nc3sc(C)c(C)c3c2=O)cc1 | inactive
COc1c(CC=C(C)C)cc(C2CC(=O)c3c(O)cc(O)cc3O2)cc1CC=C(C)C (stereo not drawn) | 39.8 µM (active)
COc1cccc(C(=O)Nc2cccc(-c3ccc(N4CCOCC4)nn3)c2)c1OC | inactive
CC(C)Oc1ccc(C(=O)/C=C2/C(=O)Nc3ccccc32)cc1 | 39.8 µM (active)
CCCn1nnc(NC(=S)NC(=O)c2ccccc2OC)n1 | inactive
O=C(NCC1CCCO1)c1nn2c(C(F)(F)F)cc(-c3cccs3)nc2c1Br (stereo not drawn) | inactive
O=C(Nc1ccc2nc3n(c(=O)c2c1)CCCCC3)c1c(F)ccc([N+](=O)[O-])c1F | 8.91 µM (active)
Cc1ccc(C)c(N(C)S(=O)(=O)c2ccc3[nH]cc(C(=O)NC4CCCC4)c(=O)c3c2)c1 | 28.2 µM (active)
CCOC(=O)c1c(NC(C)=O)sc2c1CCC(C=O)=C2Sc1ccccc1 | 39.8 µM (active)
COC(=O)C1C2CC3c4[nH]c5cc(OC)ccc5c4CCN3CC2CC(OC2CCCCO2)C1OC (stereo not drawn) | inactive
Cc1cc(NC(=O)COC(=O)c2cccc(O)c2)no1 | inactive
CCOC(=O)c1c(NC(=O)c2ccc(S(=O)(=O)N(C)C3CCCCC3)cc2)sc2c1CCN(C(C)C)C2 | inactive
CCCCCCN1C=C/C(=C\C=C(C#N)C#N)c2ccccc21 | 20 µM (active)
OC[C@@H]1[C@@H](c2ccccc2)C(c2ccc(F)cc2)=NN1c1ccccc1 | inactive
O=C(COC(=O)C1=Cc2ccccc2OC1)NCc1ccco1 | inactive
Nc1ccc2[nH]c(-c3ccc(Cl)cc3)nc2c1 | 31.6 µM (active)
COc1ccc(C(=O)c2sc(Nc3ccccc3)nc2N)cc1OC | inactive
O=C(O)C1CCN(c2nc(-c3ccccc3)c3cc(Br)ccc3n2)CC1 | inactive
COc1ccc(/C(C)=N/Nc2nc3ccccc3n3cnnc23)cc1OC | inactive
Cc1cccc(Nc2nc(-c3ccccc3)c(C(=O)Nc3cccnc3)s2)c1 | inactive
Cc1ccc(-n2nc3c(=O)n(C(C)C(=O)NCCc4cccs4)nc(C)c3c2C)cc1 (stereo not drawn) | inactive
O=C(c1cnc2nc3ccccc3n2c1)c1cc(F)ccc1O | inactive
COc1cccc(NC(=O)N2CCCC2C(=O)Nc2cc(C)ccc2OC)c1 (stereo not drawn) | inactive
Cc1cc(/C=c2\sc3nc4ccccc4n3c2=O)c(C)n1-c1ccc(C(=O)O)cc1 | inactive

SMILES | Potency
Cc1cc2sc3ccccc3c(=O)c2c(C)c1O | inactive
O=C1CCN2C=Nc3cccc4ccc1c2c34 | inactive
CC(C)C[C@H](NC(=O)c1[nH]cnc1C(=O)N1CCN(C(=O)OC(C)(C)C)CC1)C(=O)OCc1ccccc1 | 35.5 µM (active)
Cc1ccc2sc(-c3ccc(NC(=O)/C=C\C(=O)O)cc3)nc2c1 | inactive
FC(F)(F)c1cc(-c2cccs2)nc2ncnn12 | inactive
C[C@H](NC(=O)c1[nH]cnc1C(=O)N[C@@H](Cc1ccccc1)C(=O)OC(C)(C)C)C(=O)OC(C)(C)C | 39.8 µM (active)
Cc1cccn2c(=O)c3cc(C#N)/c(=N\C(=O)c4ccccc4)n(Cc4ccco4)c3nc12 | inactive
CC(C)c1ccc(Nc2c(-c3ccccc3O)nc3cnccn23)cc1 | 39.8 µM (active)
CCCNC(=O)/C=C/C(=O)O | inactive
COCCn1c(SCC(=O)Nc2ccc(NC(C)=O)cc2)nc2ccccc2c1=O | inactive
Cc1ccc(N2C(=O)CC(Sc3nc4ccccc4o3)C2=O)cc1Cl (stereo not drawn) | 39.8 µM (active)
CCCC/C=C1/CCC(CN(C)C)C1=O (stereo not drawn) | 37.7 µM (active)
CC(C)c1ccc(NC(=O)Nc2nc(C(N)c3ccccc3)cs2)cc1 (stereo not drawn) | 28.2 µM (active)
O=C(Nc1nnc(-c2cccs2)o1)c1cccc(Oc2ccccc2)c1 | 28.2 µM (active)
CCOc1ncccc1C(=O)NC(C)CCc1ccccc1 (stereo not drawn) | inactive
O=C(Nc1ccc(S(=O)(=O)Nc2ccccn2)cc1)c1cccc(Cl)c1 | inactive
Cc1ccc(S(=O)(=O)Nc2nc3n(n2)C(c2ccccc2Cl)C=C(c2ccccc2)N3)cc1 (stereo not drawn) | inactive
Cc1onc(-c2ccccc2Cl)c1C(=O)Nc1cc(=O)n(C)c(=O)n1C | inactive
COc1cc([C@@H]2c3cc4c(cc3[C@@H](O)[C@H]3COC(=O)[C@H]23)OCO4)cc(OC)c1O[Si](C)(C)C(C)(C)C | 39.8 µM (active)
O=C(c1cccs1)N1CCC(c2nc(O)c3nnn(Cc4c(Cl)cccc4Cl)c3n2)CC1 | inactive
CCOc1ccc(N(C)S(=O)(=O)c2ccc3ncc(C(=O)NCC(OC)OC)c(O)c3c2)cc1 | inactive
NC(Cc1ccc(F)cc1)c1csc(Nc2ccc(C(=O)c3ccccc3)cc2)n1 (stereo not drawn) | 39.8 µM (active)
COc1ccc(Cn2cc(C(=O)c3ccc(C)cc3)c(=O)c3cc(OC)c(OC)cc32)cc1 | 11.2 µM (active)
O=C(Nc1cccc(S(=O)(=O)N2CCCCCC2)c1)c1ccc(O)nc1 | inactive
Cc1ccc(CNC(=O)Cn2ncn3cccc3c2=O)cc1 | inactive
O=S(=O)(NCC(Nc1ccc(Cl)cc1)c1ccccc1)c1ccccc1 (stereo not drawn) | 22.4 µM (active)

SMILES | Potency
O=C(CCN1Cc2ccccc2C1)c1ccc2c(c1)OCCO2 | 25.1 µM (active)
CCC(C)(C)c1ccc(OCCCC[n+]2cccc(C)c2C)c(C(C)(C)CC)c1 | 31.6 µM (active)
Oc1ccccc1C1SC(c2ccccc2O)SC(c2ccccc2O)S1 (stereo not drawn) | 20 µM (active)
CN(C)c1ccc(/C=N/CCc2ccc(S(N)(=O)=O)cc2)cc1 | inactive
Cc1ccc(OCC(=O)Nc2ccc(S(=O)(=O)NC3=NCCCCC3)cc2)cc1 | inactive
COc1ccc(CCn2c(=S)[nH]c3ccc(N4CCOCC4)cc3c2=O)cc1OC | inactive
COc1ccc(-n2c(NC(=O)c3ccco3)c(C#N)c3nc4ccccc4nc32)cc1 | inactive
COCCn1c(=N)c(C(=O)NC(C)c2ccccc2)cc2c(=O)n3cc(C)ccc3nc21 (stereo not drawn) | inactive
CCCS(=O)(=O)c1c(S(=O)(=O)CCC)c2cc(-c3ccncc3)ccn2c1C(=O)OC | inactive
c1ccc2c(Nc3ccc(N4CCOCC4)cc3)nc(N3CCOCC3)nc2c1 | inactive
COc1ccc(C)cc1NC(=O)c1cc2c(=O)n3ccccc3nc2n1C | inactive
Cc1cccc(-n2nnc(C(=O)N3CCc4ccccc4C3)c2N)c1 | inactive
COc1ccc(CN2COc3ccc4c(-c5ccccc5)cc(=O)oc4c3C2)cc1OC | inactive
COc1ccccc1C(CNC(=O)C1COc2ccccc2O1)N1CCCC1 (stereo not drawn) | inactive
O=C(CN1C(=O)/C(=C/c2ccccc2F)Oc2ccccc21)N1CCN(c2ccccn2)CC1 | inactive
COc1ccc(/C=C/C(=O)Oc2ccc(/C=N/NC(=O)c3ccccc3)cc2)cc1OC | 31.6 µM (active)
CCOCCCn1c(=N)c(C(=O)NC2CCCC2)cc2c(=O)n3cc(C)ccc3nc21 | inactive
CCOC(=O)c1c(N)n(-c2ccc(CC)cc2)c2nc3ccccc3nc12 | inactive
Clc1ccc(/C=N/N2CCN(Cc3ccccc3)CC2)cc1 | inactive
O=C(NCc1cccc(C(F)(F)F)c1)c1cccc2c1C(=O)c1ccc(N3CCC(Cc4ccccc4)CC3)cc1S2(=O)=O | inactive
COc1ccc(C(=O)c2c(N)sc3c2CCN(C(=O)OC(C)(C)C)C3)cc1 | inactive
O=S(=O)(NCc1csc(-c2cccs2)n1)c1ccc(Cl)cc1 | inactive
CCC1CCCCN1S(=O)(=O)c1ccc(C(=O)Nc2sc3c(c2C(=O)NC)CCC3)cc1 (stereo not drawn) | inactive
C=CCC(Nc1ccccc1)C12C=CC(O1)C(C(=O)OC)=C2C(=O)OC (stereo not drawn) | 39.8 µM (active)
Cc1ccc2nc3c(cc(C(=O)NCc4ccccc4)c(=N)n3CCCn3ccnc3)c(=O)n2c1 | inactive
COC(=O)c1ccc(CSc2cc(C)c3ccccc3n2)o1 | inactive

SMILES | Potency
COc1cccc(C(=O)NC2CCN(CC(=O)NCc3ccccc3F)CC2)c1 | inactive
Cc1ccccc1C(=O)Nc1cc(C(F)(F)F)ccc1-n1cncn1 | inactive
Cc1ccc(Cl)c(NC(=O)CSc2nnc(O)n2C2CC2)c1Cl | inactive
CN(CCOc1ccc(Cl)cc1)C(=O)c1ccccc1SCC(=O)N1CCCC1 | inactive
CC(=O)c1ccccc1NC(=O)c1cc(S(=O)(=O)N2CCOCC2)ccc1N1CCCC1 | inactive
Cc1cccc2cc(C#N)c(NCCNS(=O)(=O)c3ccccc3)nc12 | inactive
CCOC(=O)c1nc(Nc2ccccc2CC)c2ccccc2n1 | inactive
O=C(NCc1nnc2c3ccccc3c(-c3ccccc3)nn12)c1ccc(Cl)cc1 | inactive
NC(Cc1ccc(C(F)(F)F)cc1)c1csc(NC(=O)Nc2ccccc2)n1 (stereo not drawn) | 35.5 µM (active)
Clc1cccc2c1CCN(Cc1nc(-c3cnccn3)no1)C2 | inactive
O=C(NCCNC1CCC(c2ccccc2)CC1)c1cccs1 (stereo not drawn) | inactive
Cc1cc(C)nc(NS(=O)(=O)c2ccc(N/C=C\C(=O)c3cccs3)cc2)n1 | inactive
Cc1cc2nc3c(=O)n(C4CCCCC4)c(=O)[nH]c3nc2cc1N | inactive
O=C(CCS(=O)(=O)c1ccccc1)N(CCCN1CCOCC1)c1nc2c(F)cccc2s1 | 31.6 µM (active)
Cn1cc(/C=C/c2cc[n+](C)cc2)c2cc(F)ccc21 | inactive
COc1cc(/C=C/C(=O)Nc2ccc(S(=O)(=O)Nc3onc(C)c3C)cc2)cc(OC)c1OC | inactive
COC(=O)c1c(NC(=O)c2ccc(N(C)S(=O)(=O)c3ccc(C)cc3)cc2)sc2c1CCCC2 | inactive
O=C(O)C(=O)/C(=C\c1cccc(Cl)c1)c1ccc2ccccc2n1 | inactive
COCCNC(=O)Cc1c(C)c2c(cc(C)c3c(C)coc32)oc1=O | inactive
Cc1nc2nc(-c3ccc(Cl)cc3)cn2nc1C | inactive
O=C(CCCC(=O)NNC(=O)Nc1ccccc1)NNC(=O)Nc1ccccc1 | inactive
CCOc1ccc(NC(=O)COc2ccc(C(=O)NCCc3ccccc3)cc2)cc1 | inactive
Nc1c(C(=O)NCc2ccc(Cl)cc2)sc2nc(-c3ccc(F)cc3)ccc12 | inactive
C/C(=N\NC(=O)C1(C)CC1(Br)Br)c1cccc(NC(=O)c2ccc(C)o2)c1 (stereo not drawn) | 35.5 µM (active)
CCCCn1c(-c2cccc(C)c2)nc2cc3nc(O)c(C(C)C)nc3cc21 | 31.6 µM (active)
